Reference: PubChem BioAssay (NCI)
The panel holds about 79,000 compounds, 15% with a hit somewhere; the sample as a whole holds those more often. Values without a mark were called inactive. The source made the active and inactive calls. Rule as the data show it: active = growth inhibition above about 70%; inactive = the rest.

Experiments:
[1] = NCI Yeast Anticancer Drug Screen. Data for the rad52 strain (AID 147);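 also: 0% = growth of vehicle-treated control cultures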; conditions: S. cerevisiae rad52 mutant growth inhibition, stronger effect = higher value
How it was run: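 Yeast strain carrying a DNA damage repair alteration was exposed to test compounds. Growth inhibition was measured relative to vehicle-treated controls.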

[2] = NCI Yeast Anticancer Drug Screen. Data for the wt1 strain (AID 149);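 also: 0% = growth of vehicle-treated wt1 cultures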; conditions: S. cerevisiae wt1 strain (SPY 50644) growth inhibition, stronger effect = higher value
How it was run: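 Readout: yeast growth inhibition, normalised to vehicle controls, in the wt1 strain exposed to test compounds.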

[3] = NCI Yeast Anticancer Drug Screen. Data for the rad50EPP+ strain (AID 151);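 also: 0% = growth of vehicle-treated control cultures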; conditions: S. cerevisiae rad50 mutant strain, stronger effect = higher value
How it was run: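 Yeast strain carrying rad50 alteration (rad50EPP+) exposed to compounds; growth inhibition measured relative to vehicle-treated controls.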

[4] = NCI Yeast Anticancer Drug Screen. Data for the mgt1 strain (AID 153); conditions: S. cerevisiae mgt1 mutant growth inhibition, stronger effect = higher value
How it was run: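 Yeast mgt1 strain (DNA repair/cell-cycle alteration panel) exposed to compounds; growth inhibition measured relative to vehicle-treated controls.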

[5] = NCI Yeast Anticancer Drug Screen. Data for the rad50 strain (AID 155);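 also: 0% = growth of vehicle-only cultures of the same strain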; conditions: S. cerevisiae rad50 strain growth inhibition, stronger effect = higher value
How it was run: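 Compounds were tested on a yeast strain with an engineered DNA damage repair alteration; the reported value is growth inhibition normalised to vehicle treatment.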

[6] = NCI Yeast Anticancer Drug Screen. Data for the mec2-1 strain (AID 157); conditions: S. cerevisiae mec2-1 strain, stronger effect = higher value
How it was run: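 mec2-1 yeast strain, carrying an alteration in DNA damage repair or cell cycle control, was exposed to compounds; growth inhibition was measured relative to vehicle-treated controls.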

[7] = NCI Yeast Anticancer Drug Screen. Data for the rad14 strain (AID 159);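 also: 0% = growth of vehicle-treated control cultures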; conditions: S. cerevisiae rad14 strain growth inhibition, stronger effect = higher value
How it was run: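 Compound-treated yeast with a defined DNA-repair lesion; growth inhibition normalised to vehicle-treated cultures.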

[8] = NCI Yeast Anticancer Drug Screen. Data for the sgs1 mgt1 strain (AID 161);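 also: 0% = growth of cultures given vehicle only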; conditions: S. cerevisiae sgs1 mgt1 strain, stronger effect = higher value
How it was run: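 This yeast growth screen uses a strain with defined DNA-repair lesions; compound-treated growth is compared with vehicle-treated growth.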

[9] = NCI Yeast Anticancer Drug Screen. Data for the CLN2oe strain (AID 163);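 also: 0% = growth of vehicle-only control cultures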; conditions: S. cerevisiae CLN2oe strain, stronger effect = higher value
How it was run: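 Yeast cells carrying a defined cell-cycle control alteration were exposed to test compounds. Growth inhibition was scored against vehicle-treated control cultures.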

[10] = NCI Yeast Anticancer Drug Screen. Data for the cln2 rad14 strain (AID 165);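 also: 0% = growth equal to vehicle treated cultures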; conditions: S. cerevisiae cln2 rad14 strain, stronger effect = higher value
How it was run: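 Yeast carrying cln2 and rad14 alterations (cell cycle control and DNA damage repair) were exposed to compounds. Growth inhibition was measured against vehicle-treated controls.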

[11] = NCI Yeast Anticancer Drug Screen. Data for the bub3 strain (AID 167); conditions: S. cerevisiae bub3 mutant strain, stronger effect = higher value
How it was run: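 Growth of a checkpoint-deficient yeast mutant is measured after compound exposure. Values represent inhibition relative to vehicle.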

[12] = NCI Yeast Anticancer Drug Screen. Data for the wt2 strain (AID 169);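 also: 0% = growth of vehicle-treated yeast cultures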; conditions: S. cerevisiae wt2 strain growth inhibition, stronger effect = higher value
How it was run: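 Yeast cells were exposed to test compounds, and growth inhibition was measured relative to vehicle-treated controls.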

[13] = NCI Yeast Anticancer Drug Screen. Data for the mlh1 strain (AID 171);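 also: 0% = growth of vehicle-treated control cultures of the same strain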; conditions: S. cerevisiae mlh1 strain growth inhibition, stronger effect = higher value
How it was run: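 Yeast carrying a defined genetic alteration in DNA damage repair or cell cycle control were exposed to test compounds. Growth inhibition was measured relative to vehicle-treated controls.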

[14] = NCI Yeast Anticancer Drug Screen. Data for the sgs1 strain (AID 173);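 also: 0% = growth of vehicle-only control cultures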; conditions: S. cerevisiae sgs1 mutant, stronger effect = higher value
How it was run: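 Yeast mutant strains carrying defined defects in DNA damage repair or cell cycle control were exposed to test compounds. Growth inhibition was scored against vehicle-treated controls.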

[15] = NCI Yeast Anticancer Drug Screen. Data for the mlh1 rad18 strain (AID 175); conditions: S. cerevisiae mlh1 rad18 strain growth inhibition, stronger effect = higher value
How it was run: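 Growth inhibition of the yeast strain was measured after compound exposure and expressed relative to vehicle-treated controls. The strain carries defined defects in DNA damage repair.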

[16] = NCI Yeast Anticancer Drug Screen. Data for the rad18 strain (AID 177); conditions: S. cerevisiae rad18 mutant growth inhibition, stronger effect = higher value
How it was run: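 Yeast carrying a defined DNA damage repair alteration were exposed to compounds. Growth inhibition was expressed relative to vehicle-treated controls.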

[17] = at 5.0 µM (retest, dose inferred, filed as 0.5)
[18] = at 50.0 µM (retest, dose inferred, filed as 5.0)

Nc1nc(N)c2c(Cl)c(CNc3ccc(C(=O)NC(CC(=O)O)C(=O)O)cc3)ccc2n1 (stereo unspecified)
growth inhibition ([1]; at 1.2 µM): 40% | growth inhibition ([1]; at 3.7 µM): 35% | growth inhibition ([1]; at 11.0 µM): 52% | growth inhibition ([1]; at 33.0 µM): 80% (active) | growth inhibition ([1]; at 100.0 µM): 91% (active) | growth inhibition ([2]; at 1.2 µM): 19% | growth inhibition ([2]; at 3.7 µM): 15% | growth inhibition ([2]; at 11.0 µM): 17% | growth inhibition ([2]; at 33.0 µM): 42% | growth inhibition ([2]; at 100.0 µM): 74% (active) | growth inhibition ([3]; at 1.2 µM): 10% | growth inhibition ([3]; at 3.7 µM): 6% | growth inhibition ([3]; at 11.0 µM): 13% | growth inhibition ([3]; at 33.0 µM): 17% | growth inhibition ([3]; at 100.0 µM): 41% | growth inhibition ([4]; at 1.2 µM): 6% | growth inhibition ([4]; at 3.7 µM): -3% | growth inhibition ([4]; at 11.0 µM): -2% | growth inhibition ([4]; at 33.0 µM): 30% | growth inhibition ([4]; at 100.0 µM): 55% | growth inhibition ([5]; at 1.2 µM): 12% | growth inhibition ([5]; at 3.7 µM): 18% | growth inhibition [5, 17]: 8% | growth inhibition ([5]; at 11.0 µM): 14% | growth inhibition ([5]; at 33.0 µM): 65% | growth inhibition [5, 18]: 47% | growth inhibition ([5]; at 50.0 µM): 77.5% (active) | growth inhibition ([5]; at 100.0 µM): 80% (active) | growth inhibition ([6]; at 1.2 µM): 14% | growth inhibition ([6]; at 3.7 µM): 28% | growth inhibition [6, 17]: 0% | growth inhibition ([6]; at 11.0 µM): 75% (active) | growth inhibition ([6]; at 33.0 µM): 93% (active) | growth inhibition [6, 18]: 90% (active) | growth inhibition ([6]; at 50.0 µM): 87.8% (active) | growth inhibition ([6]; at 100.0 µM): 95% (active) | growth inhibition ([7]; at 1.2 µM): -8% | growth inhibition ([7]; at 3.7 µM): -11% | growth inhibition ([7]; at 11.0 µM): -18% | growth inhibition ([7]; at 33.0 µM): 44% | growth inhibition ([7]; at 100.0 µM): 78% (active) | growth inhibition [8, 17]: 20% | growth inhibition [8, 18]: 50% | growth inhibition ([8]; at 50.0 µM): 55.5% | growth inhibition ([9]; at 1.2 µM): -5% | growth inhibition ([9]; at 3.7 µM): 15% | growth inhibition ([9]; at 11.0 µM): 12% | growth inhibition ([9]; at 33.0 µM): 22% | growth inhibition ([9]; at 100.0 µM): 34% | growth inhibition [10, 17]: 20% | growth inhibition [10, 18]: 16% | growth inhibition ([10]; at 50.0 µM): 19.4% | growth inhibition ([11]; at 1.2 µM): 3% | growth inhibition ([11]; at 3.7 µM): -10% | growth inhibition [11, 17]: -9% | growth inhibition ([11]; at 11.0 µM): 14% | growth inhibition ([11]; at 33.0 µM): 7% | growth inhibition [11, 18]: 26% | growth inhibition ([11]; at 50.0 µM): 43.5% | growth inhibition ([11]; at 100.0 µM): 72% (active) | growth inhibition ([12]; at 1.2 µM): -42% | growth inhibition ([12]; at 3.7 µM): -44% | growth inhibition ([12]; at 11.0 µM): -42% | growth inhibition ([12]; at 33.0 µM): -1% | growth inhibition ([12]; at 100.0 µM): 28% | growth inhibition ([13]; at 1.2 µM): 16% | growth inhibition ([13]; at 3.7 µM): 12% | growth inhibition ([13]; at 11.0 µM): 1% | growth inhibition ([13]; at 33.0 µM): 25% | growth inhibition ([13]; at 100.0 µM): 44% | growth inhibition ([14]; at 1.2 µM): 30% | growth inhibition ([14]; at 3.7 µM): 22% | growth inhibition ([14]; at 11.0 µM): 31% | growth inhibition ([14]; at 33.0 µM): 45% | growth inhibition ([14]; at 100.0 µM): 66% | growth inhibition [15, 17]: 12% | growth inhibition [15, 18]: 46% | growth inhibition ([15]; at 50.0 µM): 52.1%

CC(C)CC(NC(=O)C(N)C(C)C)C(=O)NC(CCCCN)C(=O)Nc1ccc(N(CCCl)CCCl)cc1 (stereo unspecified)
growth inhibition ([1]; at 1.2 µM): 8% | growth inhibition ([1]; at 3.7 µM): 28% | growth inhibition ([1]; at 11.0 µM): 32% | growth inhibition ([1]; at 33.0 µM): 23% | growth inhibition ([1]; at 100.0 µM): 18% | growth inhibition ([2]; at 1.2 µM): -16% | growth inhibition ([2]; at 3.7 µM): -10% | growth inhibition ([2]; at 11.0 µM): -15% | growth inhibition ([2]; at 33.0 µM): -11% | growth inhibition ([2]; at 100.0 µM): -18% | growth inhibition ([3]; at 1.2 µM): 10% | growth inhibition ([3]; at 3.7 µM): 9% | growth inhibition ([3]; at 11.0 µM): 13% | growth inhibition ([3]; at 33.0 µM): 7% | growth inhibition ([3]; at 100.0 µM): 12% | growth inhibition ([4]; at 1.2 µM): -6% | growth inhibition ([4]; at 3.7 µM): -16% | growth inhibition ([4]; at 11.0 µM): -17% | growth inhibition ([4]; at 33.0 µM): -5% | growth inhibition ([4]; at 100.0 µM): -21% | growth inhibition ([5]; at 1.2 µM): 8% | growth inhibition ([5]; at 3.7 µM): 10% | growth inhibition [5, 17]: 38% | growth inhibition ([5]; at 11.0 µM): 8% | growth inhibition ([5]; at 33.0 µM): 0% | growth inhibition [5, 18]: 92% (active) | growth inhibition ([5]; at 50.0 µM): 16.4% | growth inhibition ([5]; at 100.0 µM): 2% | growth inhibition ([6]; at 1.2 µM): -21% | growth inhibition ([6]; at 3.7 µM): -17% | growth inhibition [6, 17]: 19% | growth inhibition ([6]; at 11.0 µM): -18% | growth inhibition ([6]; at 33.0 µM): -17% | growth inhibition [6, 18]: 22% | growth inhibition ([6]; at 50.0 µM): -7.45% | growth inhibition ([6]; at 100.0 µM): -16% | growth inhibition ([7]; at 1.2 µM): -2% | growth inhibition ([7]; at 3.7 µM): 0% | growth inhibition ([7]; at 11.0 µM): -2% | growth inhibition ([7]; at 33.0 µM): -2% | growth inhibition ([7]; at 100.0 µM): -8% | growth inhibition [8, 17]: 21% | growth inhibition [8, 18]: 34% | growth inhibition ([8]; at 50.0 µM): -48.5% | growth inhibition ([9]; at 1.2 µM): -3% | growth inhibition ([9]; at 3.7 µM): 7% | growth inhibition ([9]; at 11.0 µM): 6% | growth inhibition ([9]; at 33.0 µM): 1% | growth inhibition ([9]; at 100.0 µM): -2% | growth inhibition [10, 17]: 13% | growth inhibition [10, 18]: 25% | growth inhibition ([10]; at 50.0 µM): -7.1% | growth inhibition ([11]; at 1.2 µM): -23% | growth inhibition ([11]; at 3.7 µM): -16% | growth inhibition [11, 17]: 25% | growth inhibition ([11]; at 11.0 µM): -16% | growth inhibition ([11]; at 33.0 µM): -13% | growth inhibition [11, 18]: 17% | growth inhibition ([11]; at 50.0 µM): -28.2% | growth inhibition ([11]; at 100.0 µM): -25% | growth inhibition ([12]; at 1.2 µM): -89% | growth inhibition ([12]; at 3.7 µM): -88% | growth inhibition ([12]; at 11.0 µM): -86% | growth inhibition ([12]; at 33.0 µM): -74% | growth inhibition ([12]; at 100.0 µM): -78% | growth inhibition ([13]; at 1.2 µM): -1% | growth inhibition ([13]; at 3.7 µM): 9% | growth inhibition ([13]; at 11.0 µM): -3% | growth inhibition ([13]; at 33.0 µM): -5% | growth inhibition ([13]; at 100.0 µM): -19% | growth inhibition ([14]; at 1.2 µM): -4% | growth inhibition ([14]; at 3.7 µM): 10% | growth inhibition ([14]; at 11.0 µM): 8% | growth inhibition ([14]; at 33.0 µM): -3% | growth inhibition ([14]; at 100.0 µM): 3% | growth inhibition [15, 17]: 19% | growth inhibition [15, 18]: 37% | growth inhibition ([15]; at 50.0 µM): -44.7% | growth inhibition ([16]; at 1.2 µM): -7% | growth inhibition ([16]; at 3.7 µM): -12% | growth inhibition ([16]; at 11.0 µM): -16% | growth inhibition ([16]; at 33.0 µM): -20% | growth inhibition ([16]; at 100.0 µM): -23%
